Laboratory results as given in PubChem BioAssay (NCI).
Compounds without any hit were thinned out: in the full panel of roughly 83,000, 20% have a hit.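 The test compound was applied at a single concentration to cells in 96-well plates for 48 hours, and percent growth was recorded.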 Activity calls are given as the source filed them.

tested on: M14 melanoma; experiment: NCI-60 one-dose screen, 48 h (100 = growth as untreated, 0 = no growth, -100 = all killed); conditions: 10 µM unless noted
Description: Growth inhibition of the M14 human tumor cell line is measured as a screen for anti-cancer activity. Cells are grown in 96 well plates and exposed to the test compound for 48 hours. Compounds are tested at a single concentration, which is 10^-5 M for most compounds. The reported endpoint is percent growth (GI% or GIPRCNT), where numbers from 0 - 100% represent growth inhibition, and numbers from -100% - 0 represent cell death. For example, a value of 40 represents 60% growth inhibition. A value of 0 means no net growth occurred over the course of the experiment. A value of -40 indicates 40% of cells at the beginning of the experiment died by the end of the experiment. A value of -100 means all cells are dead at the end of the experiment.
NCI-60 Human Tumor Cell Lines Screen was performed using the standard one-dose NCI protocol, which is described in more detail at https://dtp.cancer.gov/discovery_development/nci-60/default.htm.
Compounds with GIPRCNT values below 10 were considered active. Activity score was based on GIPRCNT using the following formula: […]
Score is 0 for GIPRCNT values of 100 or above, 50 for GIPRCNT values of 0, and 100 for GIPRCNT values of -100.

Row | SMILES | growth
1 | O=[N+]([O-])c1ccc(OP(=O)(CCl)N(CCCl)CCCl)cc1 (stereo not given) | 98.6% (inactive)
2 | O=C(CC1(O)C(=O)Nc2ccc(Br)cc21)c1ccc(C(=O)NCC2CCC3(CC2)OOC2(CCCCC2)OO3)cc1 (stereo not given) | 61.6% (inactive)
3 | Oc1c(CCl)cc(Cl)cc1CCl | 108% (inactive)
4 | O=[N+]([O-])c1cnc[nH]1 | 119% (inactive)
5 | O=C([O][Hg][c]1ccccc1)c1ccccc1 | -68.3% (active)
6 | O=C(O)CNC(=O)C(Cl)(Cl)Cl | 107% (inactive)
7 | CC(C)COC(C[N+](=O)[O-])C(Cl)(Cl)Cl (stereo not given) | 105% (inactive)
8 | COc1ccc(C/C(C)=C(\c2ccc(OCCN3CCOCC3)cc2)c2ccc(OC(=O)Cc3ccccc3)cc2)cc1 | -66.9% (active)
9 | Cc1ccc(S(=O)(=O)F)cc1C(=O)O | 110% (inactive)
10 | CC(=O)O[C@H](C[C@H](C(C)C)N(C)C(=O)[C@@H](NC(=O)[C@H]1CCCCN1C)C(C)(C)C)c1nc(C(=O)N[C@@H](Cc2ccccc2)C[C@H](C)C(=O)O)cs1 | 3.36% (active)
11 | CC[C@H](C)[C@H](NC(=O)c1nccn1C)C(=O)N(C)[C@H](C[C@@H](OC(C)=O)c1nc(C(=O)N[C@@H](Cc2ccccc2)C[C@H](C)C(=O)OC)cs1)C(C)C | 3.12% (active)
12 | O=C1C2C(C(=O)[N]1[Hg][c]1cccs1)C1(Cl)C(Cl)=C(Cl)C2(Cl)C1(Cl)Cl (stereo not given) | -57.9% (active)
13 | Cc1ccc2c(C(C[N+](=O)[O-])c3cccs3)c(-c3ccccc3)[nH]c2c1 (stereo not given) | 19.4% (inactive)
14 | CC(C)=CCc1c(O)c(C(=O)CC(C)C)c(O)c2c(-c3ccccc3)cc(=O)oc12 | 61% (inactive)
15 | CN(C)CCCOc1ccc2c(c1)c(C(=O)C(=O)NCCO)cn2Cc1ccccc1 | 101% (inactive)
16 | Nc1ncnc2n[nH]nc12 | 39.8% (inactive)
17 | Clc1cccc(NCOOC2(OOCNc3cccc(Cl)c3)CCCCC2)c1 | 60.4% (inactive)
18 | CCn1c2ccccc2c2cc(C(=O)c3cccc4c3CCCN4)ccc21 | 96.9% (inactive)
19 | O=C1NC(=O)C(=Cc2ccc(OCCCCC3CCCCC3)c(Cl)c2)C(=O)N1 | 86.6% (inactive)
20 | CC(=O)ONc1ccc([N+](=O)[O-])c(C(F)(F)F)c1 | 98.8% (inactive)

Row | SMILES | growth
21 | CC(=O)OCc1cc[c]([Hg][Cl])o1 | 13% (inactive)
22 | CC(=O)O[C@H]1C(=O)[C@@]2(C)[C@H]([C@H](OC(=O)c3ccccc3)[C@]3(O)C[C@H](OC(=O)[C@H](OC(=O)OC[C@H]4COC(C)(C)O4)[C@@H](NC(=O)c4ccccc4)c4ccccc4)C(C)=C1C3(C)C)[C@]1(OC(C)=O)CO[C@@H]1C[C@@H]2O | -19% (active)
23 | CC(=O)O[C@H](C[C@H](C(C)C)N(C)C(=O)[C@@H](NC(=O)[C@H]1CCCCN1C)C(C)C)c1nc(C(=O)N[C@@H](Cc2ccccc2)C[C@H](C)C(=O)O)c(C(C)C)s1 | 4.52% (active)
24 | CCOc1ccc(/C=C/[N+](=O)[O-])cc1 | 54.5% (inactive)
25 | COc1cccc(C=NC(Cc2cnc[nH]2)C(=O)O)c1O (stereo not given) | 89.7% (inactive)
26 | CCCCCC1(CCBr)C(=O)NC(=O)NC1=O | 112% (inactive)
27 | C[C@@]12CC[C@@H](O)C[C@@H]1CC[C@H]1[C@H]2CC[C@@]2(C)[C@H](c3ccc(=O)oc3)CC[C@@]12O | -50.7% (active)
28 | COC(=O)[C@@H](C)C[C@H](Cc1cn(C)c2ccccc12)NC(=O)c1csc([C@@H](C[C@H](C(C)C)N(C)C(=O)[C@@H](NC(=O)[C@H]2CCCCN2C)C(C)C)OC(C)=O)n1 | -10.2% (active)
29 | Nc1ccc(OCCNS(=O)(=O)c2cccc(S(=O)(=O)F)c2)c(Cl)c1 | 97.3% (inactive)
30 | COC(=O)[C@@H](C)C[C@H](Cc1ccccc1)NC(=O)c1nc([C@@H](C[C@H](C(C)C)N(C)C(=O)[C@@H](NC(=O)[C@H]2CC(=O)CCN2C)C(C)C)OC(C)=O)sc1C(C)C | -10.3% (active)
31 | COc1cc2c(cc1OCCCCCn1c(-c3ccco3)nc3ccccc31)N=C[C@@H]1CCCN1C2=O | -23% (active)
32 | C/C(=C\c1ccn(-c2ccc(N)cc2C(F)(F)F)n1)[C@@H]1C[C@@H]2O[C@]2(C)CCC[C@H](C)[C@H](O)[C@@H](C)C(=O)C(C)(C)[C@@H](O)CC(=O)O1 | -12.6% (active)
33 | CC(C)(N)Cc1ccccc1 | 105% (inactive)
34 | CN[C@@]1(c2ccccc2Cl)CCCC[C@@H]1NCC1CCCO1 (stereo not given in full) | 101% (inactive)
35 | CC(=O)OC[C@]1(C)C=C2C(=O)[C@](C)(O)C3(CC3)C(C)=C2[C@H]1OC(=O)N(C)CCN(C)C(=O)OC(C)(C)C | -29.4% (active)
36 | CCOC(=O)N1CC1 | 96.5% (inactive)
37 | O=C(Nc1ccc(Cl)cc1)Nc1nccs1 | 18.1% (inactive)
38 | NC(=O)c1c(Br)n(C2OC(CO)C(O)C2O)c2ncnc(N)c12 (stereo not given) | 2.28% (active)
39 | c1ccc(COc2ccc3[nH]cc(CCN(Cc4ccccc4)Cc4ccccc4)c3c2)cc1 | 98.6% (inactive)
40 | CCOP1(=O)CC(C)=C(Cl)C(P(=O)(OCC)OCC)C1 (stereo not given) | 74.3% (inactive)
